For 16 molecules, composite z-score and z-score results are on record in PubChem BioAssay.

Active and inactive are the calls of the source. Unless noted, the rule behind the calls is not given here.

Experiment [1] has as its system XIP peptide (Xip251-270) binding. Nature of the experiment: XIP fragment 251-270 binding compounds – biochemical, small-molecule microarray, fluorescence 635/667 nm, 0.1 µg/mL protein, primary screen (AID 1182). The conditions noted are these: fluorescent protein binding, 635 nm, higher = more signal, called active from +8 up or from −8 down.
Experiment [2] has as its system XIP peptide (Xip251-270). Nature of the experiment: compounds binding XIP fragment 251-270 – biochemical, small-molecule microarray, fluorescence 635/667 nm, 0.5 µg/mL protein, primary screen (AID 1183). The note with it: fluorescence 635 nm, higher = more signal.
Experiment [3] can be described thus: blood-stage malaria parasite viability loss – strain 3D7, DAPI fluorescence, 100 nL, primary screen (AID 1184).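 Note: parasites grown inside human red blood cells in medium with human serum.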 The note with it: P. falciparum 3D7 growth, 3 d, higher = more signal.
Experiment [4] addresses Homeobox protein Hox-A13 (Mus musculus) (UniProt Q62424). Put plainly: disruptors of Hoxa13 oligonucleotide interaction – biochemical, fluorescence polarization, labeled oligonucleotide, primary screen (AID 1185). The note with it: Hoxa13:DNA binding, 15 min, higher = more signal, called active from +8 up or from −8 down.
A short description of experiment [5]: blockers of DNA damage checkpoint Chk1 activation – imaging, HeLa, hydroxyurea, phospho-Chk1 antibody, percent positive cells, primary screen (AID 1186). The note with it: hydroxyurea-induced phospho-Chk1 immunofluorescence imaging, higher = more signal.
Experiment [6] in a line: blockers of DNA damage checkpoint Chk1 activation – imaging, HeLa, hydroxyurea, phospho-Chk1 nuclear intensity, primary screen (AID 1187). The conditions noted are these: hydroxyurea-induced phospho-Chk1 immunofluorescence imaging, higher = more signal.

Homeobox protein Hox-A13 (Mus musculus), sequence (Q62424 whole entry, looked up): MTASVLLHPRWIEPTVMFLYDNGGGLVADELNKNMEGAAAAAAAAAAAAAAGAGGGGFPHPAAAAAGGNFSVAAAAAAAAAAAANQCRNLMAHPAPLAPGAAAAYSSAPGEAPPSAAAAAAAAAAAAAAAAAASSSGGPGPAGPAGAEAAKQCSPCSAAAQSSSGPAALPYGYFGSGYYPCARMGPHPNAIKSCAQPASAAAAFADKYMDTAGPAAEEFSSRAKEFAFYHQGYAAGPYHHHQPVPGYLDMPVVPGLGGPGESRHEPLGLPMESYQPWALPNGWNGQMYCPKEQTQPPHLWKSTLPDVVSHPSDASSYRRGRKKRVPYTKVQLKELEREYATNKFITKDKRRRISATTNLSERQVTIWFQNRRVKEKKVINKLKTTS

Take `C=C(C(=O)CC[C@@H](OC(=O)c1ccccc1-c1ccccc1C(=O)O)c1ccc(OCCO)cc1)C(C)C`: the values for the composite z-score in experiment [1] and in experiment [2] were -0.206 (inactive) and 0.568, respectively. The z-score in experiment [3] is -2.12; in experiment [4], -5.47 (inactive); in experiment [5], 0.468 (inactive); in experiment [6], 0.59 (inactive).

As for `COC(=O)[C@@]1(Cc2ccc(F)cc2)[C@@H]2C(=CC(=O)[C@H]2CC(=O)C(=O)N2CCCC2)CN1C(=O)c1ccccc1`, the composite z-score is 0.47 (inactive) in experiment [1] and 0.839 in experiment [2]. The z-score is -1.72 in experiment [3], -4.84 (inactive) in experiment [4], 0.261 (inactive) in experiment [5] and 0.278 (inactive) in experiment [6].

On to `C=C(CCCC)C(=O)CC[C@@H](OC(C)=O)c1ccc(OCCO)cc1`, for which the composite z-score in experiment [1] is 0.386 (inactive); in experiment [2], 0.607. The z-score in experiment [3] is -2.07; in experiment [4], -5.09 (inactive); in experiment [5], -0.266 (inactive); in experiment [6], -0.266 (inactive).

`O=C1OCC=C[C@H]2OC34C=CCN(Cn5nnc6ccccc65)C(=O)[C@H]3N(CCO)C(=O)[C@@H]4[C@@H]12` (stereo partly specified): the composite z-score in experiment [1] was -0.149 (inactive); in experiment [2], -0.884. The z-score in experiment [3] was 1.12; in experiment [4], -4.12 (inactive); in experiment [5] it was -0.743 (inactive); in experiment [6] it was -0.287 (inactive).

For the molecule `Cc1cccc([C@H]2C[C@H]3C(Br)=C[C@@]2(CO)C(=O)[C@]32CO2)c1`, the figures for the composite z-score in experiment [1] and in experiment [2] were 1.48 (inactive) and 0.137, respectively. In addition, the z-score in experiment [3] was 1.54; in experiment [4], -1.41 (inactive); in experiment [5], -0.272 (inactive); in experiment [6], -0.557 (inactive).

For `CN1C(=O)C2C=CC(C(O)c3ccc(I)cc3)N(N(c3ccccc3)c3ccccc3)C2C1=O` (stereo unspecified), the composite z-score in experiment [1] was 0.157 (inactive); in experiment [2], 0.348. For the same molecule, the z-score in experiment [3] is 0.387; in experiment [4], -1.5 (inactive); in experiment [5], -0.839 (inactive); in experiment [6], -1.1 (inactive).

Take `CCOC(=O)C1=C[C@@H](C(C)(C)C)N(S(=O)(=O)c2ccc(C)cc2)[C@H]1c1ccc(OC)cc1`: the composite z-score in experiment [1] is 0.58 (inactive); in experiment [2] it was 0.582. The z-score in experiment [3] was -1.88; in experiment [4] it was -0.488 (inactive); in experiment [5], 0.15 (inactive); in experiment [6], 0.503 (inactive).

Regarding `CN1C(=O)C2C=CC(C(O)c3ccc([N+](=O)[O-])cc3)N(Nc3ccccc3)C2C1=O` (stereo unspecified), the composite z-score in experiment [1] was 0.924 (inactive); in experiment [2] it was 0.818. Moreover, the z-score is -0.219 in experiment [3], -4.24 (inactive) in experiment [4], 0.533 (inactive) in experiment [5] and 0.397 (inactive) in experiment [6].

Take `CC(C)C[C@H]1NC(=O)CNC(=O)[C@@]23C(=O)N[C@@H](Cc4ccccc4)C2[C@H](C)[C@@]2(C)O[C@H]2C3/C=C/C/C=C\CNC1=O` (stereo partly specified): the composite z-score was 0.282 (inactive) in experiment [1] and 0.685 in experiment [2]. In addition, the z-score in experiment [3] was 0.933; in experiment [4] it was -5.94 (inactive); in experiment [5], -0.386 (inactive); in experiment [6], -0.0588 (inactive).

On to `COC(=O)[C@@]1(Cc2ccc(F)cc2)[C@H]2c3cc(C(=O)N(C)C)n(Cc4ccsc4Br)c3C[C@H]2CN1C(=O)c1ccccc1`, for which the values for the composite z-score in experiment [1] and in experiment [2] were 1.29 (inactive) and 0.102, respectively. In addition, the z-score in experiment [3] was -1.75; in experiment [4], -5.36 (inactive); in experiment [5] it was -0.219 (inactive); in experiment [6] it was -1.12 (inactive).

As to `COc1ccc([Si](C)(C)[C@@H]2[C@@H](CC(=O)N3CCC[C@H]3CO)O[C@]3(C(=O)N(Cc4cccc(N5C(=O)c6cccc7cccc5c67)c4)c4ccccc43)[C@H]2C)cc1`, the composite z-score was 3.7 (inactive) in experiment [1] and 0.703 in experiment [2]. Besides, the z-score in experiment [3] was -2.1; in experiment [4], -2.34 (inactive); in experiment [5] it was -0.798 (inactive); in experiment [6], -0.489 (inactive).

For the molecule `[N-]=[N+]=NCc1ccccc1C[C@@]1(C(N)=O)N=C(c2ccc(OCCCO)cc2)O[C@@H]1c1ccccc1N=[N+]=[N-]`, the results for the composite z-score in experiment [1] and in experiment [2] were 0.497 (inactive) and 0.63, respectively. The z-score is -2.41 in experiment [3], -4.99 (inactive) in experiment [4], 0.627 (inactive) in experiment [5] and 1.02 (inactive) in experiment [6].

Consider `COc1ccc([Si](C)(C)[C@@H]2[C@@H](CC(=O)N3Cc4ccccc4C[C@H]3CO)O[C@]3(C(=O)N(Cc4ccc(I)cc4)c4ccccc43)[C@H]2C)cc1`, for which the values for the composite z-score in experiment [1] and in experiment [2] were 0.153 (inactive) and 0.477, respectively. Moreover, the z-score in experiment [3] is -2.83; in experiment [4], -2.35 (inactive); in experiment [5], -0.67 (inactive); in experiment [6], -0.295 (inactive).

As for `C=CCNC(=O)[C@H]1[C@@H]2C(=O)O[C@@H](c3ccccc3)[C@@H](c3ccccc3)N2[C@@H](c2ccc(OCCO)cc2)[C@]12C(=O)N(C(=O)OCCOC)c1ccc(C#CCC(C(=O)OC)C(=O)OC)cc12`, the results for the composite z-score in experiment [1] and in experiment [2] were 0.275 (inactive) and 0.734, respectively. Further, the z-score was -1.82 in experiment [3], -0.253 (inactive) in experiment [4], 0.338 (inactive) in experiment [5] and 0.475 (inactive) in experiment [6].

Take `COc1cc(Cc2cc3c(c(CCc4ccccc4)n2)[Si](C(C)C)(C(C)C)O[C@H]3c2ccccc2)cc(OC)c1OC`: the composite z-score in experiment [1] was 0.41 (inactive); in experiment [2] it was 0.202. Moreover, the z-score in experiment [3] is 0.578; in experiment [4], -5.59 (inactive); in experiment [5], -0.167 (inactive); in experiment [6], -0.286 (inactive).

For `CCCCCN1CC=CC23O[C@@H]4/C=C\CCCOC(=O)C4[C@H]2C(=O)N(CCCCCO)[C@@H]3C1=O` (stereo partly specified), the results for the composite z-score in experiment [1] and in experiment [2] were 0.388 (inactive) and 0.199, respectively. For the same molecule, the z-score in experiment [3] is 0.0701; in experiment [4], -4.75 (inactive); in experiment [5], 0.726 (inactive); in experiment [6] it was 0.576 (inactive).
